Screening results deposited in PubChem BioAssay by National Center for Advancing Translational Sciences (NCATS).
HT1080 IDH1KD tx: toxicity to HT-1080 IDH1 knockdown cells (counter line). HT-1080 IDH1 knockdown viability, ATP luminescence, 48 h. Potency, µM (titrated, usually from 46.1 µM), inactives show at the top dose activity, negative = toxicity, usual class: cytotoxic. 2% of 360,000 active;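 also: potency is read from the fitted curve at half-maximal effect; 0% = DMSO wells and -100% = cell-free medium wells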
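Using the IDH1-knockdown HT-1080 line run in the same batch and compound series as the NT line, viability after 48 h at 37 °C was determined by CellTiter-Glo luminescence and expressed as % activity.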
HT1080NT lethal: kills 2HG-producing HT-1080-NT fibrosarcoma cells. HT-1080-NT fibrosarcoma viability, CellTiter-Glo ATP luminescence, 48 h. Potency, µM (titrated, usually from 46.1 µM), without a hit: at the top dose activity, negative = less viability, hits mostly cytotoxic. 1.6% of 360,000 active. AID 686970;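 also: NT is the 2HG producing partner of a matched IDH1 knockdown line; potency is read from the fitted curve at half-maximal effect; 0% = DMSO-treated cells and -100% = media-only wells without cells; nearly all actives have a fitted effect of over 55% in size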
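Luminescent CellTiter-Glo readout after 48 hours of compound exposure at 37 degrees C defined viability of HT-1080-NT cells. Activity was normalized to DMSO wells and cell-free media wells; concentration-response curves were fitted and assigned curve classes.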
ELG1 repair inh: blocks ELG1-dependent DNA repair in HEK293T cells | Potency, µM (top dose mostly 46.1 µM), inactives show at the top dose activity change, negative = inhibition, hits mostly inhibitors | HEK293T ELG1-luciferase reporter, luminescence, 16 h; DNA damage induced by 5-fluorouridine | 2.3% of 330,000 active; also: potency is read from the fitted curve at half-maximal effect; nearly all actives have a fitted effect of over 55% in size
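Quantitative HTS, concentration-response format. 2,000 cells/well co-treated with 5-fluorouridine and compound, 16 hr in 5% CO2 at 37 °C; ONE-Glo luminescence read after 30 min.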
IL-1B inflam inh: blocks inflammasome-driven IL-1 beta release | 4.7% of 360,000 active | activity change, % at 57.5 µM | AID 743279 | THP-1 LPS/ATP IL-1B secretion, AlphaLISA, 16 h; active compounds read low; in the data active = activity change below about -50%; inconclusive = mostly about -30% to -49%
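THP-1 cells pretreated 1 hr with compounds (up to 57.5 uM final), then stimulated with LPS (250 ng/mL final) plus ATP (1.25 mM final); secreted IL-1B measured by AlphaLISA after 16 hr, decreased signal indicating inhibition.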
DT40 TDP1 no CPT: qHTS for Inhibitors of human tyrosyl-DNA phosphodiesterase 1 (TDP1): qHTS in cells in absence of CPT. DT40 Tdp1-/- hTDP1 cells, no CPT, ATP luminescence, 48 h. 15% of 420,000 active. AID 686978, 2013. Potency, µM (doses to about 46.2 µM), for inactives: at the top dose activity change, negative = growth inhibition, hits mostly inhibitors; also: potency is read from the fitted curve at half-maximal effect; nearly all actives have a fitted effect of over 55% in size
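Readout: luminescence from CellTiter-Glo after 30 min in the dark at RT. Cells: DT40 Tdp1-/- with stable hTDP1, 400/well. Exposure: compounds alone, ≥48 hr, 37 °C.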
DT40 TDP1 CPT: growth inhibition of DT40 Tdp1-/-;hTDP1 cells with camptothecin (screen for TDP1 inhibitors); Potency, µM (top dose mostly 46.2 µM), for inactives: top-dose activity change, negative = growth inhibition, usual class: inhibitors; AID 686979; 12% of 420,000 active; chicken DT40 Tdp1-/-;hTDP1 cells + 20 nM CPT, ATP luminescence, 48 h; also: potency is read from the fitted curve at half-maximal effect; nearly all actives have a fitted effect of over 55% in size
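Chicken DT40 Tdp1-/- cells stably complemented with human TDP1 were seeded at 400 cells/well in medium containing 20 nM camptothecin, exposed to pin-transferred compounds, and grown at 37 °C for at least 48 hr. Viability was read as ATP luminescence.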
* = called active by the depositor; ? = inconclusive; . = no result given. Most compounds without a hit are left out; they make up all but 19% or so of the library. Unless noted, calls follow the shape of the dose curve; as a rule, active = well fitted curve in the direction sought with a large enough effect; inconclusive = small, poorly fitted or top-dose-only effect, or another doubt; inactive = no such curve, though single readings can be large; an effect the other way counts as inactive or inconclusive. Unless noted, % is scaled to controls: 0 for no effect and ±100 for the full control effect.

SMILES | HT1080 IDH1KD tx | HT1080NT lethal | ELG1 repair inh | IL-1B inflam inh | DT40 TDP1 no CPT | DT40 TDP1 CPT
CCOC(=O)c1[nH]c2ccccc2c1NC(=O)c1ccc(OCC)cc1 | . | . | . | . | 1% | -8%
CCOC(=O)C1CCN(c2ccc(C(N)=O)cc2[N+](=O)[O-])CC1 | -1% | 0% | -26% | -22 | ? | -28%
Cc1ccc(CCNC(=O)C2CCCN(c3nnc(C)c4c(C)n(-c5ccccc5)nc34)C2)cc1 (stereo not given) | . | . | . | . | ? | 23µM*
COc1ccc(-c2cc(C(=O)NCC3CCCO3)c3cc(C)ccc3n2)cc1 (stereo not given) | -3% | -7% | -29% | -7 | 16µM* | -5%
COc1cc(C(=O)Nc2ccc(N(C)C)cc2)cc(OC)c1OC | ? | ? | ? | -9 | ? | 21µM*
O=C(C(=O)c1cc(Br)ccc1O)c1cc(Br)ccc1O | 2.9µM* | 3.7µM* | . | -84* | 23µM* | ?
O=C(CNC(=S)N(Cc1ccccc1)Cc1cccnc1)N1CCOCC1 | 13% | 11% | -1% | 16 | -4% | -7%
COc1ccccc1N(CC(=O)Nc1ccc2c(c1)OCO2)S(=O)(=O)c1ccccc1 | -7% | -8% | ? | 7 | 13µM* | ?
Oc1cccc(/C=N/N2CCN(c3ccccn3)CC2)c1 | 7% | 0% | ? | -9 | -21% | -14%
CC1=C(C(=O)Nc2ccccc2)C(c2cccs2)n2nc(SCc3ccccc3F)nc2N1 (stereo not given) | . | . | . | . | -27% | -26%
COc1ccc(Cc2nnc(SCC(=O)Nc3c(C)cccc3C)[nH]c2=O)cc1 | 0% | -5% | -9% | 7 | 9.2µM* | ?
CCCc1ccc(OCC(=O)Nc2sc3c(c2C(=O)OCC)CCC(C(C)(C)C)C3)cc1 (stereo not given) | . | . | . | . | -3% | -4%
COc1cc(OC)c2c(C)cc(=O)oc2c1C(CCN1CCN(c2ccccc2)CC1)c1ccc2c(c1)OCO2 (stereo not given) | -13% | -13% | ? | 48 | 21µM* | 5.2µM*
O=C(NCCN1CCN(c2ccccc2)CC1)c1cccc(Br)c1 | ? | ? | ? | -29 | 14µM* | ?
O=C(NCc1ccccn1)c1ccc2c(=O)n(CCc3ccccc3)c(=O)[nH]c2c1 | -10% | 21% | -3% | 0 | ? | 21µM*
COc1ccc2sc(-c3ccc(SC)cc3)c(C#CC(C)(C)O)c2c1 | ? | ? | -14% | -10 | ? | ?
O=C(CNCc1ccc(Cl)cc1)Nc1ccc(C(=O)N2CCCCC2)cc1 | -14% | -4% | 3% | -12 | -27% | -17%
COc1ccc2cc3cc(C(=O)N4CC(C)CC(C)C4)oc3nc2c1 (stereo not given) | ? | ? | ? | -19 | -17% | -8%
Cn1c(=O)[nH]c(=O)c2c1nc(SCCCO)n2CCCc1ccccc1 | -5% | 0% | -1% | 1 | -1% | -19%
COc1ccc(-c2cn3c(n2)sc2cc(C(=O)Nc4ccc(C)c(Cl)c4)ccc23)cc1 | . | . | . | . | 5% | -2%
Nc1scc2c(C(=O)N/N=C/c3ccc(Cl)cc3)nn(-c3ccccc3)c(=O)c12 | -2% | -1% | ? | -19 | 7.3µM* | 8.2µM*
CCc1nn(CC(=O)N2CCCCC2)c(=O)c2cc3occc3n12 | . | . | . | . | -2% | -13%
CN(C(=O)CSc1nc(-c2ccc(C(C)(C)C)cc2)c(C#N)c(=O)[nH]1)C1CCCCC1 | -18% | -16% | 14% | 0 | 11% | -6%
CSCC[C@H](NC(=O)[C@@H]1Cc2c([nH]c3ccccc23)C2c3ccccc3C(=O)N21)C(=O)NCC1CCCO1 (stereo not given in full) | ? | -1% | 0% | -15 | ? | ?
Nc1ccc2cccc(O)c2c1 | -7% | -19% | . | 20 | 13µM* | ?
SMILES | HT1080 IDH1KD tx | HT1080NT lethal | ELG1 repair inh | IL-1B inflam inh | DT40 TDP1 no CPT | DT40 TDP1 CPT
O=C(NCCS(=O)(=O)N1CCC2(CC1)OCCO2)c1ccc(F)cc1 | -3% | 6% | 28% | 8 | -12% | -4%
CCOc1ccc(CN(CCO)CCO)cc1[N+](=O)[O-] | 1% | 8% | -3% | 15 | -4% | -1%
CC(C)CNC(=O)c1cccc(NC(=O)c2ccc(Cl)c([N+](=O)[O-])c2)c1 | 0% | -3% | ? | -112* | 21µM* | 21µM*
CCN(CC)S(=O)(=O)c1cccc(-c2nnc(SCCOc3ccccc3C)o2)c1 | -10% | -6% | ? | -7 | ? | ?
O=C(Nc1ccc(F)cc1)[C@H](CSCc1ccccc1)N1Cc2ccccc2C1=O | . | . | . | . | -21% | -25%
CC(C)NC(=O)CN1CCC(c2nc3ccccc3[nH]2)CC1 | 4% | -1% | -1% | 2 | 1% | -5%
N=c1ccn(Cc2c(Cl)cccc2Cl)cc1 | ? | ? | 12µM* | -13 | 0.65µM* | 1.3µM*
Cc1nc2ncnn2c(N2CCN(c3cccc(C(F)(F)F)c3)CC2)c1C | ? | ? | ? | ? | 21µM* | 16µM*
CN(CCCNC(=O)CCC(=O)N1CCOc2ccc(Cl)cc21)Cc1ccccc1 | -9% | -16% | 9% | ? | ? | ?
COc1ccc(OC)c(C(O)c2ncc(-c3ccc(C(F)(F)F)cc3)[nH]2)c1 (stereo not given) | -9% | -16% | . | 24 | ? | ?
Cc1ccc(-c2noc(Cn3nc(C(=O)O)c4ccccc4c3=O)n2)cc1 | 22% | 19% | 27% | -7 | -6% | -1%
Cc1ccc(OCCn2c(Br)nc3c2c(=O)n(C)c(=O)n3C)cc1 | 0% | 0% | 5.2µM* | -7 | 18µM* | 12µM*
CCc1cc2c(=O)[nH]c(N3CCCC3)nc2s1 | 9% | 6% | ? | -14 | -7% | -1%
Cc1ccc(NC(=O)c2cc(C)n(-c3cccc(C)c3)c2C)cc1 | -30% | -17% | ? | -66* | 21µM* | ?
COc1ccc(/C=C\C(=O)c2c(O)ccc3c(C)cc(=O)oc23)cc1 | ? | ? | -15% | -18 | 23µM* | -28%
CC1Cc2ccccc2N1C(=O)CSc1nnc(-c2ccccc2)c(-c2ccccc2)n1 (stereo not given) | -9% | -20% | ? | ? | ? | 21µM*
